A short description of test [1]: ATG_CRE_CIS: Attagene CIS-FACTORIAL HepG2 Assay for human cAMP Responsive Element (CRE) binding protein 3 (AID 2282926). The conditions noted are these: HepG2 CRE cis-reporter, Attagene multiplexed mRNA; actives raise or lower the signal. The gist of the method:
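Liver-derived HepG2, transfected with a CRE-containing reporter panel, exposed 24 h; transcript levels sized and quantified by capillary electrophoresis of labelled amplicons; signal changes either way referenced to vehicle.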

The target of test [2] is CCAAT/enhancer-binding protein beta (Homo sapiens) (UniProt P17676). The test can be described thus: ATG_C_EBP_CIS: Attagene CIS-FACTORIAL HepG2 Assay for human CCAAT/Enhancer Binding Protein (C/EBP) beta (AID 2282927). The following applies: HepG2 Attagene cis-factorial transcription factor reporter; actives raise or lower the signal. The gist of the method: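 HepG2, transient MRTU transfection, 24 h treatment. RT-PCR plus CE fluorescence; DMSO negative control, bidirectional fit.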

Test [3] in a line: ATG_CMV_CIS: Attagene CIS-FACTORIAL HepG2 Assay for human CMV (Internal Marker) (AID 2282928).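 Note: endpoint acts as a background internal control marker rather than a target.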 The conditions noted are these: HepG2 CMV promoter reporter, transcription factor profiling; actives raise or lower the signal. Put shortly:
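Reporter transcripts from transfected HepG2 cells are isolated after 24 h of chemical dosing, reverse-transcribed and amplified. Fragments labeled with 6-FAM are cut with HpaI and quantified by capillary electrophoresis; DMSO defines baseline.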

Test [4] has as its target Aryl hydrocarbon receptor (Homo sapiens) (UniProt P35869). The test can be described thus: ATG_Ahr_CIS: Attagene CIS-FACTORIAL HepG2 Assay for human Aryl Hydrocarbon Receptor (Ahr) (AID 2282930). The conditions noted are these: HepG2 AhR cis-factorial reporter transcription; actives raise or lower the signal. The gist of the method:
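Endogenous factor activity is tracked through cis-promoter reporter units transfected into HepG2 cells. Transcript levels at 24 h are read by fluorescent RT-PCR and capillary electrophoresis, with activity in either direction scored relative to DMSO.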

Test [5] can be described thus: ATG_AP_1_CIS: Attagene CIS-FACTORIAL HepG2 Assay for human Activator Protein 1 (AP-1) (AID 2282931). The conditions noted are these: HepG2 Attagene cis-factorial AP-1 reporter mRNA; actives raise or lower the signal. The gist of the method: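 Cis-regulated reporter units transiently expressed in HepG2 report endogenous transcription-factor activity. Signal: reporter mRNA at 24 h, via RT-PCR and fluorescent capillary electrophoresis. Endpoint derived by bidirectional fitting, DMSO as negative control.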

Test [6] in a line: ATG_AP_2_CIS: Attagene CIS-FACTORIAL HepG2 Assay for human Activator Protein 2 (AP-2) (AID 2282932). The following applies: HepG2 AP-2 cis-reporter, Attagene transcription factor profiling; actives raise or lower the signal. The gist of the method:
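Liver-derived HepG2 line, cis-reporter system measuring endogenous factors; 24 h dosing; reporter mRNA detected by fluorescent RT-PCR and capillary electrophoresis.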

Test [7] is described as follows: ATG_BRE_CIS: Attagene CIS-FACTORIAL HepG2 Assay for human Bone Morphogenetic Protein (BMP) Response Element (BRE) (AID 2282933). The conditions noted are these: HepG2 BMP response element reporter, Attagene transcription factor profiling; actives raise or lower the signal. Put shortly: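 HepG2 cells transiently transfected with multiplexed cis-element reporter units were dosed with chemical for 24 h. Reporter mRNA was measured by RT-PCR with fluorescent labelling, HpaI digestion and capillary electrophoresis; bidirectional fitting relative to DMSO.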

The target in test [8] is Retinoic acid receptor alpha (Homo sapiens) (UniProt P10276). The test can be described thus: ATG_DR5_RAR_CIS: Attagene CIS-FACTORIAL HepG2 Assay for human Retinoic Acid Receptor Alpha (RARE), DR5 submotif (AID 2282934). The conditions noted are these: HepG2 Attagene cis-factorial RARE DR5 reporter, mRNA; actives raise or lower the signal. The gist of the method:
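After 24 h of chemical exposure, transiently transfected HepG2 cells were lysed for total RNA; the DR5-regulated reporter transcript was quantified via RT-PCR and capillary electrophoresis, with activity fitted bidirectionally against DMSO.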

The nature of test [9]: ATG_E_Box_CIS: Attagene CIS-FACTORIAL HepG2 Assay for human Enhancer Box (E-box) (AID 2282936). The conditions noted are these: HepG2 E-box cis-reporter transcription, actives raise or lower the signal. Put shortly:
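In this cell-based setup, HepG2 cells bearing transfected promoter-driven reporter units were exposed to chemicals for 24 h; reporter transcripts were amplified, 6-FAM-labelled, cut with HpaI and sized by capillary electrophoresis.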

The nature of test [10]: ATG_M_61_CIS: Attagene CIS-FACTORIAL HepG2 Assay for M61 Transcription Factor (Internal Marker) (AID 2282937). The following applies: HepG2 Attagene CIS-FACTORIAL M61 internal marker reporter; actives raise or lower the signal. Put shortly: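 Background-control endpoint: HepG2 cells with cis-regulated reporter constructs, 24 h exposure, reporter mRNA detected via fluorescent primer extension and capillary electrophoresis; values from bidirectional fitting with DMSO baseline.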

Test [11] in a line: ATG_EGR_CIS: Attagene CIS-FACTORIAL HepG2 Assay for human Early Growth Response 1 (EGR1) (AID 2282938). The following applies: HepG2 Attagene CIS-FACTORIAL EGR reporter mRNA; actives raise or lower the signal. Put shortly:
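Endpoint derived by bidirectional fitting versus DMSO vehicle. Method: cis-promoter reporter units transfected into HepG2, 24 h dosing, RNA isolation, RT-PCR with 6-FAM primer extension and HpaI digestion, then capillary electrophoresis fluorescence detection.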

The nature of test [12]: ATG_M_19_CIS: Attagene CIS-FACTORIAL HepG2 Assay for M19 Transcription Factor (Internal Marker) (AID 2282939). The following applies: HepG2 Attagene CIS-FACTORIAL M19 internal marker reporter; actives raise or lower the signal. The gist of the method:
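HepG2 cells transiently transfected with cis-regulated multiple reporter transcription units were dosed for 24 h; reporter mRNA was quantified by RT-PCR, 6-FAM primer-extension labelling, HpaI digestion and capillary electrophoresis, with bidirectional fitting against DMSO baseline.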

Test [13] is described as follows: ATG_Ets_CIS: Attagene CIS-FACTORIAL HepG2 Assay for human Erythroblast Transformation Specific (ETS) (AID 2282941). The following applies: HepG2 ETS cis-reporter transcription, actives raise or lower the signal. Put shortly: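 Bidirectional fit versus DMSO of reporter mRNA signal, detected by RT-PCR and capillary electrophoresis in HepG2 cells transiently transfected with cis-element reporters and dosed 24 h.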

In test [14] the target is Hepatocyte nuclear factor 3-beta (Homo sapiens) (UniProt Q9Y261). The test can be described thus: ATG_FoxA2_CIS: Attagene CIS-FACTORIAL HepG2 Assay for human Forkhead box A2 (FOXA2) (AID 2282942). The conditions noted are these: HepG2 cis-reporter transcription factor activity, 24 h; actives raise or lower the signal. Put shortly: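 Measured: reporter mRNA induction or loss in HepG2 transiently carrying multiple cis-regulated reporter units, 24 h after dosing. Quantified by RT-PCR plus capillary electrophoresis, normalised to DMSO.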

A short description of test [15]: ATG_FoxO_CIS: Attagene CIS-FACTORIAL HepG2 Assay for human Forkhead box O (FoxO) (AID 2282943). The following applies: HepG2 Attagene cis-reporter, FoxO element, mRNA; actives raise or lower the signal. The gist of the method: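 Transfected HepG2 reporter cells exposed to test chemical for 24 h; reporter RNA measured by reverse transcription, PCR and fluorescent capillary electrophoresis; curves fitted for increases and decreases against DMSO.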

Test [16] in a line: ATG_GATA_CIS: Attagene CIS-FACTORIAL HepG2 Assay for human GATA Binding Protein (AID 2282944). The following applies: HepG2 GATA cis-element reporter, Attagene multiplex mRNA; actives raise or lower the signal. Put shortly:
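HepG2 cells transiently transfected with multiplexed cis-element reporter units reflecting endogenous transcription factor activity; reporter mRNA measured after 24 h dosing by RT-PCR, 6-FAM labeling, HpaI digestion and capillary electrophoresis. Bidirectional fitting versus DMSO baseline.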

A short description of test [17]: ATG_GLI_CIS: Attagene CIS-FACTORIAL HepG2 Assay for human Zinc Finger Protein GLI1 (AID 2282945). The following applies: HepG2, Attagene cis-factorial reporter mRNA, GLI element; actives raise or lower the signal. Put shortly: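 Transiently transfected HepG2 cells report endogenous transcription factor activity via cis-element-driven reporter units. After 24 h compound exposure, reporter mRNA was measured by RT-PCR with capillary electrophoresis; bidirectional fitting against DMSO baseline.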

Test [18] is described as follows: ATG_DR4_LXR_CIS: Attagene CIS-FACTORIAL HepG2 Assay for human Liver X Receptor (LXR), DR4 submotif (AID 2282929). The following applies: HepG2 Attagene DR4 cis-reporter, mRNA transcription; actives raise or lower the signal. The gist of the method:
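DR4 cis-reporter in HepG2, 24 h exposure. Detection: RT-PCR, 6-FAM labelling, CE fragment analysis. Endpoint fitted bidirectionally, DMSO = baseline.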

Test [19] addresses Transcription factor E2F1 (Homo sapiens) (UniProt Q01094). The test can be described thus: ATG_E2F_CIS: Attagene CIS-FACTORIAL HepG2 Assay for human E2F Transcription Factor 1 (AID 2282935). The conditions noted are these: HepG2 Attagene cis-reporter, E2F reporter RNA transcripts; actives raise or lower the signal. Put shortly:
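Liver-derived HepG2 cells expressing transfected promoter-driven reporter units received test chemical for 24 hours. Signal gains or losses were fitted bidirectionally against DMSO.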

Test [20] can be described thus: ATG_ERE_CIS: Attagene CIS-FACTORIAL HepG2 Assay for Estrogen Response Element (ERE) (AID 2282940). The conditions noted are these: HepG2 ERE cis-reporter, Attagene RNA transcript; actives raise or lower the signal. The gist of the method: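 HepG2 cells transiently transfected with cis-promoter-driven multiplexed reporter transcription units report endogenous TF activity. After 24 h compound exposure, reporter mRNA is quantified by RT-PCR with capillary electrophoresis fluorescence; bidirectional fitting versus DMSO baseline.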

Among the data in PubChem BioAssay (EPA / NIEHS) are outcome and AC50 values, retold here.

The source made the active and inactive calls. Rule for the calls: active = hit-call score of the fitted dose curve at least 0.9, where 1 is the maximum; inactive = score below 0.9.

CCAAT/enhancer-binding protein beta (Homo sapiens), sequence (P17676 whole entry, looked up): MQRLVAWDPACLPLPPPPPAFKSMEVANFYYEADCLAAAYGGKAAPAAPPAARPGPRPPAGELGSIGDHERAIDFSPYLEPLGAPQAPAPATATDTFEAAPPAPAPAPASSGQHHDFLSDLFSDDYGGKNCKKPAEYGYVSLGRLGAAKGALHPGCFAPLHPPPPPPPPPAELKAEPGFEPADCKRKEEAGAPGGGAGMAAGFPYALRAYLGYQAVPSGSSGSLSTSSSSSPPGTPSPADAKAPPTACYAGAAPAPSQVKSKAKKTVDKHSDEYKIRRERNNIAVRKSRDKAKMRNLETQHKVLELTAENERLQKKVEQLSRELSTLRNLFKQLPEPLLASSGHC
Aryl hydrocarbon receptor (Homo sapiens), sequence (P35869 whole entry, looked up): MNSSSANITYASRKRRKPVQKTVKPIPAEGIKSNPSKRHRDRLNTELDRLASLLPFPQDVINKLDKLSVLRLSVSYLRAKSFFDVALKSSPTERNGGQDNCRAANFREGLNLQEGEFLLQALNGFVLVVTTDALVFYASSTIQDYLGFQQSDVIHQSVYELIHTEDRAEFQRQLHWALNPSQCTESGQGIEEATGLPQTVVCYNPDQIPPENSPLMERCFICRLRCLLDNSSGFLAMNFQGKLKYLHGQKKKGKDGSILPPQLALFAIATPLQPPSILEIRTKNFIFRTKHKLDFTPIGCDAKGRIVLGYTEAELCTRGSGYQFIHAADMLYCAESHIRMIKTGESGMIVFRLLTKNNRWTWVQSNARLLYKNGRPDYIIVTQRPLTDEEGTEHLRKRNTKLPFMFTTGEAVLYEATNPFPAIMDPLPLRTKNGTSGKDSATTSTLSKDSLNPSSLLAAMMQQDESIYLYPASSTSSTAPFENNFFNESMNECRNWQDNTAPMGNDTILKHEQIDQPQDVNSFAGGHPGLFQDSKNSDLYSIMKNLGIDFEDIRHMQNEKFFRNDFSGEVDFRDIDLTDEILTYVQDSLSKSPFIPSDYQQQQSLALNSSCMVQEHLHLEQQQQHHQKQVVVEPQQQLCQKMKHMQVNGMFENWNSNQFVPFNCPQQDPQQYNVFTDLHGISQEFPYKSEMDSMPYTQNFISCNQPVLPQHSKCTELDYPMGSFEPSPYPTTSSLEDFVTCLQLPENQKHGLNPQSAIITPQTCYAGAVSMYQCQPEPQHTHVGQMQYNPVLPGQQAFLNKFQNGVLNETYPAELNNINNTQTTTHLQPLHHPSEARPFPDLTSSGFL
Hepatocyte nuclear factor 3-beta (Homo sapiens), sequence (Q9Y261 whole entry, looked up): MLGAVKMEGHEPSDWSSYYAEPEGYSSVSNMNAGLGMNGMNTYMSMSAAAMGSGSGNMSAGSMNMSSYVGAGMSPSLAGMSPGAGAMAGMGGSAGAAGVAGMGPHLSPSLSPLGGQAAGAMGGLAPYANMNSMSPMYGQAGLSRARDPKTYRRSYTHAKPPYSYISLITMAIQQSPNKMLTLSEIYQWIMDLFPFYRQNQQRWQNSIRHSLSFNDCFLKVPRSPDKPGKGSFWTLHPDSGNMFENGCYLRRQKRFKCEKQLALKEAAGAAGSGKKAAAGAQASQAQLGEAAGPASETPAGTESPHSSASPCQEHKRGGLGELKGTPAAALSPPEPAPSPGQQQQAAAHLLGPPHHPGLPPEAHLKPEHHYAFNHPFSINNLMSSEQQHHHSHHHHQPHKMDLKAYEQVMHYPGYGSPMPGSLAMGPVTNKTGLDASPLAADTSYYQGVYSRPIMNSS
Retinoic acid receptor alpha (Homo sapiens), sequence (P10276 whole entry, looked up): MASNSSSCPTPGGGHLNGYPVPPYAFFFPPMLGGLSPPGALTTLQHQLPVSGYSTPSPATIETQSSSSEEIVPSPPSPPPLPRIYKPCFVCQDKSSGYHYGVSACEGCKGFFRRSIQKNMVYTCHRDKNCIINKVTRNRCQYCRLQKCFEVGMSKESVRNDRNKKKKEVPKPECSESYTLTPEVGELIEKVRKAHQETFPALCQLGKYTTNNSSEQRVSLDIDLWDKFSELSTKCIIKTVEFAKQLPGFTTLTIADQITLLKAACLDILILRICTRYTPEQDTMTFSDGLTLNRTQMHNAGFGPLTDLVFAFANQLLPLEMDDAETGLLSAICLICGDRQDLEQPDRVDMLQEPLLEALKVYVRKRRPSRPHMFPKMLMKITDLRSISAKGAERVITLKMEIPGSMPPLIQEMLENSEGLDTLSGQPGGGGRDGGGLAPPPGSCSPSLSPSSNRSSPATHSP
Transcription factor E2F1 (Homo sapiens), sequence (Q01094 whole entry, looked up): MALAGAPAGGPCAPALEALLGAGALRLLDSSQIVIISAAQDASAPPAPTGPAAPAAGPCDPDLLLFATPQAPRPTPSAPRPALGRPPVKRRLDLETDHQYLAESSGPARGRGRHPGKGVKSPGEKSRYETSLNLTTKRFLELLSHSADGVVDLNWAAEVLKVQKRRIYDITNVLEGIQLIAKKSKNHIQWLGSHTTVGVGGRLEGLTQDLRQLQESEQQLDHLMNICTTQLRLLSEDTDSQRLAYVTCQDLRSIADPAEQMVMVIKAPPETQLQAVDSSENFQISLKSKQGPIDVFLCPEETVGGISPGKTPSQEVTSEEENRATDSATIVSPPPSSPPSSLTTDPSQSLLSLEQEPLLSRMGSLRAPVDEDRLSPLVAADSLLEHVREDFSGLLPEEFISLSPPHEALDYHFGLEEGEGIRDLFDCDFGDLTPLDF

Regarding `Nc1ccc2c(O)cc(S(=O)(=O)O)cc2c1`, the compound was classed as inactive in test [1], in [2], in test [3], in test [5], in test [6] and in [7]. Further, the result in test [8], in test [9], in test [10], in test [11], in [12] and in test [13] was inactive. The compound was called inactive in test [14], in test [15], in test [16] and in test [17]. Also, the AC50 in [4] is 25.9 µM (active).
On to `C=CC(=O)OCCCC`, for which the compound was called inactive in test [1], in test [2], in [18], in test [4], in test [5] and in [6]. The compound was called inactive in test [7], in test [8], in [19], in test [9], in test [10] and in [13]. In addition, the call in [14], in test [15], in test [16] and in test [17] was inactive.
`CC(C)c1ccccc1O`: the outcome in [1], in test [2], in test [18], in test [5], in test [6] and in test [7] was inactive. Further, the compound was called inactive in test [8], in [9], in test [10], in [11], in test [12] and in test [13]. In addition, the call in [14], in test [15], in test [16] and in [17] was inactive. The AC50 in test [4] is 42.9 µM (active).
For the compound `O=C1OC(=O)c2c(Cl)c(Cl)c(Cl)c(Cl)c21`, the compound was classed as inactive in [1], in test [3], in test [18], in test [6], in test [7] and in [8]. Also, the outcome in test [19], in [9], in test [10], in [11], in test [12] and in test [13] was inactive. For the same compound, the compound was classed as inactive in test [15], in test [16] and in test [17]. In addition, the AC50 is 36.2 µM (active) in test [4] and 33.2 µM (active) in test [14].
For the compound `OCCOCCN1CCN(C2=Nc3ccccc3Sc3ccccc32)CC1`, the compound was classed as inactive in test [1], in [2], in test [18], in test [6], in test [7] and in [8]. For the same compound, the outcome in [19], in test [9], in [10], in test [11], in test [12] and in [13] was inactive. The compound was classed as inactive in test [14], in test [15], in [16] and in test [17]. For the same compound, the AC50 in [4] was 113 µM (active).
Regarding `CCN(CCN)c1cccc(C)c1`, the result in test [2], in test [3], in test [18], in [5], in test [6] and in [7] was inactive. Further, the call in test [8], in [19], in test [9], in test [10], in [11] and in test [12] was inactive. The outcome in test [20], in test [13], in test [14], in test [15], in test [16] and in test [17] was inactive. The AC50 in test [4] is 50 µM (active).
Take `OCCCCC(O)CO` (stereo not given): the call in [1], in test [3], in test [18], in test [4], in [5] and in [6] was inactive. Also, the compound was called inactive in test [7], in test [8], in [19], in test [9], in [10] and in test [12]. Also, the result in [13], in [14], in test [15], in [16] and in test [17] was inactive.
